dFosB activator – mouse delta FosB homodimer activation. activation, % at 25 µM. purified delta FosB, TAMRA-CDK5 oligo fluorescence polarization; percent of positive-control signal above neutral wells. P13346. hit rate 0.99% among 340,000;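 active = mean activation above about 17%, with every replicate also reaching it, limit read from the data, passing the limit was not always enough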
ZTA DNA inh – ZTA (EBV) inhibition in EBNA-1 counter-screen; hit rate 0.15% among 320,000; ZTA-DNA binding, fluorescence polarization; P03206; inhibition, % at 11 µM; AID 2234; in the data active = inhibition above about 33%
Target sequence (P03206 whole entry, looked up): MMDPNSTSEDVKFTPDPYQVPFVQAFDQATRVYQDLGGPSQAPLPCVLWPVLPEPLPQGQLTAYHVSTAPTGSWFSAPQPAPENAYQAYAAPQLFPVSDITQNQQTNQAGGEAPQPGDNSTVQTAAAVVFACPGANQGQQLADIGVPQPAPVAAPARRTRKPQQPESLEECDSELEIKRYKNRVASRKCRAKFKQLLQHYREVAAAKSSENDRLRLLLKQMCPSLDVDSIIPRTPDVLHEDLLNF
TPT1 inh – C. albicans TPT1 enzyme inhibition; recombinant caTPT1, FP RNA substrate dephosphorylation; AID 1962; hit rate 0.81% among 300,000; inhibition, % at 5 µM;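 active = inhibition above the mean of all tested compounds plus 3 SD, set per screening campaign, cut at about 24% in these data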;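 note: plate controls were DMSO alone for no effect and ferristatin control at 100 nM for full effect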
GRIN3A LBD mod – modulators (binders) of human NR3A ligand-binding domain; AID 1259313; NR3A LBD differential scanning fluorimetry, Tm shift; 0% = protein alone, 100% = glycine-bound protein; hit rate 2.5% among 340,000; Tm shift relative to glycine control, % at 25 µM;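 active = melting temperature shift of at least 10% of the positive control shift, at one fixed dose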
EBNA-1 inh – blocks EBNA-1 binding to DNA | inhibition, % at 14.8 µM | hit rate 0.34% among 300,000 | EBNA-1 DNA binding, fluorescence polarization | AID 1950; in the data active = inhibition above about 28%
Rpn11 inh – Rpn11 (human) deubiquitinase inhibition. inhibition, % at 20 µM. O00487. AID 588493. hit rate 0.59% among 360,000. human 26S proteasome, Ub4-pepOG fluorescence polarization; 20S core pre-blocked with epoxomicin;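 active = inhibition at 20 µM, scaled to each plate's controls, above about 33%, limit read from the data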
Target sequence (O00487 whole entry, looked up): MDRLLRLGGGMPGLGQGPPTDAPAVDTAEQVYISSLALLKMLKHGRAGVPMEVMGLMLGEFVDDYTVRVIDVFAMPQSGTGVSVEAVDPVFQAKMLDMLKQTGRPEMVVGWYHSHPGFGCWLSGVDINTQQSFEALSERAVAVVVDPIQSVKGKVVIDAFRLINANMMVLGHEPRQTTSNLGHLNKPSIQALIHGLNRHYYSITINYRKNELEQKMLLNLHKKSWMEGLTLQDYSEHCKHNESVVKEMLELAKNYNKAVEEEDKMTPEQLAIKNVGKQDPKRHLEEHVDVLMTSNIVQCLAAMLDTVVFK
The depositor's hits bear a star; ? = inconclusive; / = no result given. In the library only some 4.5% were active in any assay of this set; here they are far more common.

SMILES	dFosB activator	ZTA DNA inh	TPT1 inh	GRIN3A LBD mod	EBNA-1 inh	Rpn11 inh
CCOCCn1c2ccccc2c2nc3ccccc3nc21	-34	11	-3	-2	9	-1
COc1ccc(C2CC(c3ccccc3OC(C)=O)=NN2C(C)=O)cc1 (stereo not given)	-3	6	-4	0	2	-4
O=C(N/N=C/c1ccc(Br)s1)c1c[nH]c2ccccc12	-3	1	-1	25*	-6	-1
O=C(CCl)NNC(=O)c1c(O)c2ccccc2[nH]c1=O	-9	20	-2	-3	12	4
COC(=O)CSc1[nH]c2ccc(F)cc2c1[N+](=O)[O-]	0	2	2	1	-7	6
CN1CCN(CC(=O)Nc2nc(-c3ccccc3)cs2)CC1	3	9	2	13*	-19	2
Cc1ccc(S(=O)(=O)N2CCN(CC(=O)N/N=C\c3ccc(O)c(O)c3)CC2)cc1	-16	-6	0	0	-4	-3
CC(=O)Nc1ccc(NC(=O)Nc2ccc(C)c(C)c2)cc1	-2	17	1	13*	-5	-4
COc1ccc(NC(=O)N2CCCC(C(=O)NCc3ccccc3F)C2)cc1 (stereo not given)	-2	-5	-4	0	1	1
O=C(Nc1ccc(Cl)c(Cl)c1)OCCNC(=O)c1cccc(Cl)c1	-5	12	-1	13*	-6	-4
Cc1ccc(C2N(C)C(=O)c3ccccc3N2C)cc1 (stereo not given)	-5	/	/	3	/	-2
COc1ccc(CCNC(=O)CSc2nc3c(sc(=S)n3-c3ccccc3)c(=O)[nH]2)cc1OC	/	/	/	/	/	-11
O=C(NC(Cc1ccccc1)C(=O)O)/C(=C/c1ccccc1)NC(=O)c1ccccc1 (stereo not given)	6	0	2	14*	-3	2
O=C(Cn1nnc(-c2cc(C(F)(F)F)cc(C(F)(F)F)c2)n1)NNC(=S)Nc1ccc(Cl)cc1	0	6	0	36*	10	17
Brc1cccc(Nc2nc(-c3cccnc3)cs2)c1	-11	7	0	43*	3	-2
COCCCNc1nc(-c2ccncc2)nc2ccccc12	-29	-9	-5	1	6	-3
Cc1c(Cl)c([N+](=O)[O-])nn1CCCC(=O)Nc1cccc(O)c1	-5	6	-6	12*	3	1
Cc1ccc(NC(=S)N(CCCN2CCCC2)Cc2cccn2Cc2ccc(Cl)cc2)cc1C	32*	-18	3	-2	-1	3
O=C(O)c1cccc(Nc2nc(Nc3ccccc3)nc(N3CCCC3)n2)c1	-2	-16	1	4	-1	-1
CCC(C(=O)N1CCC(N2CCCCC2)CC1)n1nc(C)c2sc3ccccc3c2c1=O (stereo not given)	-1	-2	-3	1	0	-2
O=c1cc(-c2ccc(O)cc2)oc2c(-c3c(O)cc(O)c4c(=O)cc(-c5ccc(O)cc5)oc34)c(O)cc(O)c12	-7	/	/	21*	/	5
COc1ccc(C(=O)N/N=C(/C)c2cccc(NC(=O)C(F)(F)F)c2)cc1	-5	25	-1	10*	18	-6
O=C(Cc1ccc(Br)cc1)Nc1ccccc1Sc1ccccc1	-1	-9	1	19*	0	0
C/C(=N/NC(=O)c1ccc(C)s1)c1ccncc1	-7	/	/	1	/	-2
Cc1ccccc1/C=N/n1c(-c2cc(-c3ccccc3)n[nH]2)n[nH]c1=S	-9	13	-1	-1	-7	-6
SMILES	dFosB activator	ZTA DNA inh	TPT1 inh	GRIN3A LBD mod	EBNA-1 inh	Rpn11 inh
O=C(CN1C(=O)S/C(=C\C=C\c2ccccc2)C1=O)Nc1ccccc1C(=O)O	-14	13	1	0	10	3
Cc1nnn(-c2nonc2N)c1C(=O)N/N=C/c1ccccc1O	104*	8	0	30*	-1	14
O=[N+]([O-])c1ccc(O)c(/C=N\N=C2c3ccccc3-c3ccccc32)c1	-13	17	3	14*	3	5
Cn1c(=O)[nH]c(=O)c2c1nc1n2CCN1Cc1ccccc1	-2	-13	-6	0	-2	-1
CC(C)C1C(=O)N(Cc2cn(CCC3OCCO3)nn2)CCS(=O)(=O)N1Cc1ccc(-c2ccc(F)cc2)cc1 (stereo not given)	/	/	/	/	/	3
CCC(C)NS(=O)(=O)c1ccc(S(=O)(=O)N(CC(=O)Nc2ccccc2)CC2CCCO2)cc1 (stereo not given)	-6	10	-3	3	6	-3
c1ccc(CNc2nc(-c3cccnc3)nc3ccccc23)cc1	-26	/	/	-4	/	-9
Cc1cccc(NC(=S)N/N=C/c2c[nH]c3ccccc23)c1	-6	-18	-3	33*	-5	-5
CCN(CC)c1ccc(/C=N/NC(=O)OC)c(O)c1	-14	-8	-11	2	-2	-2
C#CCOCCOCCOCCNc1nc(N2CCN(C(=O)CCCCCCCCCCNC(=O)[C@H]([C@@H](C)CC)n3cc(CCCCN=C(N)N)nn3)CC2)nc(N2CCN(C(=O)CCCCCCCCCCNC(=O)[C@H]([C@@H](C)CC)n3cc(CCCCN=C(N)N)nn3)CC2)n1	/	147*	-1	/	-2	/
NC(=O)c1ccccc1NC(=O)CCCCCn1nnc2ccccc2c1=O	-5	-3	0	12*	3	-2
NNC(=O)c1ccc(CSc2cccc3cccnc23)cc1	-2	7	0	-1	8	3
N#CCC(=O)Nc1ccc(C(=O)OC(C(=O)Nc2cc(C(F)(F)F)ccc2Cl)c2ccccc2)cc1 (stereo not given)	?	-7	3	29*	2	31
COc1ccc2nc(NC(=S)N(C)C)sc2c1	-2	-3	-2	24*	-8	2
Cc1cc(OCC(=O)N2CCOCC2)ccc1NC(=O)c1ccccc1C	-4	-5	-3	5	1	0
CCc1ccccc1N(CC(=O)Nc1cccnc1)S(=O)(=O)c1ccccc1	-10	-1	-4	12*	-11	2
O=C(CN1C(=O)CCS(=O)(=O)c2ccccc21)Nc1ccc(F)cc1	-2	-5	0	7	-13	-3
COc1ccccc1CN=Cc1[nH]c2ccc(Br)c(Cl)c2c1O	-5	0	19	-1	-5	/
Cc1ccc(/C(N)=N/OC(=O)c2cccs2)cc1	-2	16	-3	-11	7	-7
COc1cccc(CNC(=O)C2CCN(S(=O)(=O)N3CCCCC3)CC2)c1	-9	-18	0	13*	13	-4
CCN(CC)c1cccc(OC(=O)c2cccnc2Cl)c1	-2	-3	1	2	-8	-1
COc1ccc2nc(-n3c(C)ccc3C)sc2c1	-1	-10	-1	3	3	1
CCC1CCC(C(=O)NC(C(=O)NCCc2ccc(S(N)(=O)=O)cc2)C(C)C)CC1 (stereo not given)	73*	-10	-2	-11	2	1
O=C1/C(=C/c2ccccc2)Oc2cc(OC(=O)N3CCOCC3)ccc21	-8	5	1	20*	-3	3

Screens deposited in PubChem BioAssay by several laboratories.
